The list is not random: actives were taken first. Their share in the collection is about 6.5%.
Autofluor 339 = intrinsic fluorescence of library compounds, ex339/em460 – biochemical, MLSMR library, data from DPM-DC assay, artefact control, profiling panel | 65,000 compounds, 5.5% hits | fluorescence fold increase at 10 µM | compound autofluorescence, ex339/em460 nm, NADH buffer; stronger effect = higher value; 1 = no-compound wells, NADH background | AID 709;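 active = at 10 µM, mean starting fluorescence two-fold or more over control wells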;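 also: signal is the first read of a kinetic run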
Spn PMK inh = S. pneumoniae PMK inhibition. purified PMK, PK/LDH-coupled NADH absorbance 340 nm. inhibition, % at 10 µM. 65,000 compounds, 0.49% hits. AID 539;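 active = top-ranked compounds by inhibition in the single 10 µM screen, taking a fixed number of the strongest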
Spn MK inh = blocks S. pneumoniae mevalonate kinase; purified MK, PK/LDH-coupled NADH absorbance 340 nm; AID 555; 65,000 compounds, 0.48% hits; inhibition, % at 10 µM;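 active = ranked among the strongest by inhibition in the single 10 µM screen, a fixed top-ranked set picked for dose follow-up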
A340 absorber = absorbance at 340 nm; compound absorbance at 340 nm, fold over control; 65,000 tested, under 10 active; fold change at 10 µM;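 active = at 10 µM dose, initial 340 nm absorbance at least 2 fold that of control wells; inactive = change under 2 fold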;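 also: initial absorbance extrapolated from kinetic A340 decline of NADH oxidation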
Spn DPM-DC inh = blocks S. pneumoniae diphosphomevalonate decarboxylase; purified DPM-DC, PK/LDH coupled NADH fluorescence; calls only at 10 µM; 65,000 compounds, 0.49% hits; AID 556;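 active = the 320 compounds with the highest percent inhibition in the single-dose primary screen, excluding strongly autofluorescent ones, cut at about 32% in these data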;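 also: kinetic rate of NADH fluorescence loss reporting ADP formed by the decarboxylase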
NADH coupling = inhibition of NAD/NADH coupling enzymes, library profiling | AID 774 | 65,000 compounds, 0.02% hits | coupled PK/LDH NADH assays, four targets | IC50, µM (doses to about 10 µM);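 active = single-dose screening hits from any of four coupled enzyme assays that gave an IC50 when retested across doses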;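 also: the DPM-DC format reads NADH fluorescence rather than 340 nm absorbance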
Numbers stand for hits; 0 = inactive; - = no result given; + = active, no number.

SMILES	Autofluor 339	Spn PMK inh	Spn MK inh	A340 absorber	Spn DPM-DC inh	NADH coupling
O=c1c2ccccc2c2ccccc2c(=O)n1Cc1ccco1	0	0	0	0	0	0
COC(=O)c1ccccc1S(=O)(=O)Nc1ccc(OC)nc1	0	0	0	0	0	0
O=C(NCc1ccco1)Nc1ccc(Br)cc1	0	0	0	0	0	0
c1ccc(-c2cc3c(ccc4nonc43)nn2)cc1	0	0	0	0	0	0
COc1ccc(-c2nc3c(=O)n(C)c(=O)[nH]c3n2CCc2ccccc2)cc1	3.85	0	0	0	-	0
CCC(C)c1ccc2oc(-c3ccc(NC(=O)c4ncn[nH]4)cc3)nc2c1 (stereo not drawn)	3.6	0	0	0	-	0
c1ccc2c(c1)NC(c1ccncc1)n1c-2nc2ccccc21 (stereo not drawn)	0	0	0	0	0	0
CCOCCCNC(=O)c1cc2c(=O)n3cccc(C)c3nc2n1C	2.1	0	0	0	-	0
Cc1ccc2[nH]c(=O)c(CN(CCCN3CCOCC3)C(=O)NC3CCCCC3)cc2c1	0	0	0	0	0	0
COCC(=O)Nc1ccc(-c2cn3cccnc3n2)cc1	5.2	0	0	0	-	0
COc1cc(OC)nc(NC(=O)NS(=O)(=O)c2ccc(OC(F)(F)F)cc2)n1	0	25	0	0	0	0
CC(C)CC(=O)NCC(C)NC(=O)CC(C)C (stereo not drawn)	0	0	0	0	+	0
Cc1cc(C)c2cc(C#N)c(N3CCCC3)nc2c1	2.2	0	0	0	0	0
Brc1ccc(-c2cn3cccnc3n2)cc1	3.4	0	0	0	-	0
COc1ccc2c(c1)CCc1c(C(=O)Nc3ccn(Cc4ccc(C)cc4)n3)noc1-2	0	0	0	0	0	0
CC12CCC(=O)N1C(C(=O)O)Cc1c2[nH]c2ccccc12 (stereo not drawn)	0	0	0	0	0	0
COC(=O)c1ccc2c(c1)N(Cc1nc(-c3cccc(Cl)c3)oc1C)C(=O)C1CCCN21 (stereo not drawn)	2	0	0	0	0	0
O=C(Nc1ccc2oc(-c3ccccc3Cl)nc2c1)c1ncn[nH]1	2.1	0	0	0	-	0
COc1ccc(-c2ccc(CCC(=O)O)n2C(C)C)cc1	2	0	0	0	0	0
Cc1cc(C)c(C#N)c(SCC(=O)N2CCCCC2)n1	0	0	0	0	0	0
O=C(Nc1ccc2oc(-c3ccncc3)nc2c1)c1ccccc1F	3.7	0	0	0	-	0
CCCCCn1c2nc3ccccc3nc2c2c(=O)n(CC(C)C)cnc21	0	0	0	0	0	0
COc1ccc(C(=O)Cn2nnc(-c3ccccc3NC(=O)c3ccco3)n2)cc1	0	0	0	0	0	0
C=CCn1c(=N)c(C(=O)NCCCOC)cc2c(=O)n3cc(C)ccc3nc21	3.83	0	0	0	-	0
COC(=O)CSc1nc2cc(OC)ccc2cc1C#N	2.3	0	0	0	0	0
SMILES	Autofluor 339	Spn PMK inh	Spn MK inh	A340 absorber	Spn DPM-DC inh	NADH coupling
CCCc1nc2oc3c(NCc4ccccn4)ncnc3c2c2c1COC(C)(C)C2	2.7	0	0	0	0	0
CCCc1cc(C(=O)Nc2sc(C)c(C)c2C(=O)OCC)no1	2.44	0	0	0	-	0
O=c1[nH]c(N2CCc3ccccc3C2)nc2c1CCCC2	0	0	0	0	0	0
Cc1c(C)c2cc(Cl)c(O)c(CN3CCCCC3)c2oc1=O	2.5	0	0	0	-	0
CCn1cc(C2Nc3ccccc3C(=O)N2O)c(C)n1 (stereo not drawn)	0	0	0	0	0	0
O=C(NCC1CCCO1)C1CCN(S(=O)(=O)N2CCCC2)CC1 (stereo not drawn)	0	0	0	0	0	0
CS(=O)(=O)N(CC(=O)NCCC1=CCCCC1)C1CCCCC1	0	0	0	0	0	0
Cc1cc(Nc2cccc(F)c2)nc(-c2ccccc2O)n1	0	0	0	0	0	0
CN(Cc1ccccc1)c1oc(-c2ccco2)nc1C#N	3.9	0	0	0	-	0
Cc1nn(-c2ccccc2)c2c1C(O)n1c(nc3ccccc31)S2 (stereo not drawn)	0	0	+	0	0	0
COc1ccc(N=c2oc3cc(O)ccc3cc2C(=O)NCC2CCCO2)cc1 (stereo not drawn)	2.9	0	0	0	0	0
O=C1CCC(C(=O)O)(c2ccccc2)C1 (stereo not drawn)	0	0	0	0	0	0
O=C(CP(=O)(c1ccccc1)c1ccccc1)Nn1cnnc1	0	0	0	0	0	0
O=c1c2c3nc4ccccc4nc3n(CC3CCCO3)c2ncn1CCc1ccccc1 (stereo not drawn)	2.9	0	0	0	-	0
CCOC(=O)c1sc2c(c1C)C(c1cccs1)C1=C(CCCC1=O)N2 (stereo not drawn)	4.8	0	0	0	-	0
CCOC(=O)C1CCCN(C/C(O)=C(\C#N)c2nc(-c3ccccc3)cs2)C1 (stereo not drawn)	0	0	0	0	0	0
CCS(=O)(=O)NCCc1csc(C)n1	0	0	77.0	0	0	0
O=C(CSc1nnc(-c2ccccc2)o1)OCc1ccccc1	0	0	0	0	0	0
O=c1c2cc3c(cc2[nH]c(=S)n1CCN1CCOCC1)OCO3	0	0	0	0	0	0
Oc1cccc(/C=N/c2c(-c3ccco3)nc3ccccn23)c1	2.13	0	0	0	-	0
COc1ccc(-c2c(C)oc3cc(O)cc(O)c3c2=O)cc1OC	0	0	0	0	0	0
COc1ccc(-c2cc(C(F)(F)F)n3ncc(C(=O)NCC4CCCO4)c3n2)cc1 (stereo not drawn)	3	0	0	0	-	0
O=c1oc2ccccc2c(O)c1CN1CCCCC1	0	0	-	0	0	0
CCC(=O)Nc1c(C)cc(C)cc1Cl	0	0	0	0	0	0
C1CNCCNCCNCCN1	0	0	0	0	0	0
SMILES	Autofluor 339	Spn PMK inh	Spn MK inh	A340 absorber	Spn DPM-DC inh	NADH coupling
O=C(NC1CCCCC1)c1cnn2c(C(F)(F)F)cc(-c3ccco3)nc12	2.5	0	0	0	0	0
CC1(C)NC(=O)N(CCCSc2ccc(Cl)cc2)C1=O	0	0	0	0	0	0
CC(C)CNC(=O)c1c(N)n(/N=C/c2ccccn2)c2nc3ccccc3nc12	0	0	0	0	0	0
C=CCn1c(-c2ccc(N)cc2)nc2ccccc21	2.1	0	0	0	-	0
O=S(=O)(c1cccs1)N1CCN(CC(O)COc2cc(Cl)ccc2Cl)CC1 (stereo not drawn)	0	0	0	0	0	0
COc1ccc(OC)c(CN2CCN(c3ccccc3OC)CC2)c1	0	0	51	0	0	0
CCOC(=O)c1c(NC(=O)c2ccoc2C)sc2c1CCC2	2.2	0	0	0	-	0
c1ccc2sc(-c3ccc4c(c3)OCO4)nc2c1	2.1	0	0	0	-	0
Cc1ccc(-c2ccc(CCC(=O)O)n2NC(=O)c2ccco2)cc1	0	0	0	0	0	0
c1ccn2c(c1)nc1c2nc2ccccn21	3.8	0	0	0	-	0

Source: PubChem BioAssay (SRMLSC)
